Compound activity deposited in PubChem by National Center for Advancing Translational Sciences (NCATS).
IMPase cell inh: IMPase inhibition in cells | CHO-M1 cells, IP1 accumulation, HTRF TR-FRET ratio | inhibition (IP1 accumulation), % at 46.1 µM | 120,000 tested, under 10 active | AID 901; active = well fitted curve in the direction sought with a large enough effect in the signal ratio, not every such curve was filed as active; inconclusive = small, poorly fitted or top-dose-only effect, or a change in a side signal; inactive = no such curve, though single readings can be large or run the other way; the % refers to the signal ratio;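 also: cells stimulated with carbachol in lithium chloride buffer; higher means more IMPase inhibition seen as more IP1 and lower FRET ratio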
Target sequence (P97697 whole entry, looked up): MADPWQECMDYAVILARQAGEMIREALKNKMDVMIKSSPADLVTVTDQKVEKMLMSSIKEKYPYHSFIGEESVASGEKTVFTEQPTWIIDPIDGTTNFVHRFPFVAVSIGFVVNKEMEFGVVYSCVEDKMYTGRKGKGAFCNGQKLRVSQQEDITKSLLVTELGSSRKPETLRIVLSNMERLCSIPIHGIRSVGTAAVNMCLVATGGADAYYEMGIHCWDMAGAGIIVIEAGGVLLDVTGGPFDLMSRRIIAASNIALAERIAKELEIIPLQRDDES
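Elevated IP1 in lysates lowers TR-FRET signal (665/620 ratio and 620 channel reported). Cells were CHO-M1, given carbachol (50 uM as added) plus 50mM LiCl, pH 7.4, 30 min, 37C; compounds titrated up to 46 uM; AC50 by Hill equation.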
ALDH1A1 block: ALDH1A1 (human) enzyme inhibition; AID 1030; Purified ALDH1A1, NADH fluorescence, propionaldehyde substrate; Potency, µM (titrated, usually from 75.3 µM), most hits filed as inhibitors; 220,000 tested, 7.3% active; P00352; active = well fitted inhibition curve with a large enough effect, not every such curve was filed as active; inconclusive = small, poorly fitted or top-dose-only effect, or another doubt; inactive = no such curve, though single readings can be large or run the other way
HPGD inh: HPGD (human) dehydrogenase inhibition. Potency, µM, usual class: inhibitors. 150,000 tested, 4.3% active. purified HPGD, NADH fluorescence kinetic, PGE2 substrate; active = well fitted inhibition curve with a large enough effect, not every such curve was filed as active; inconclusive = small, poorly fitted or top-dose-only effect, or another doubt; inactive = no such curve, though single readings can be large or run the other way
Target sequence (P15428 whole entry, looked up): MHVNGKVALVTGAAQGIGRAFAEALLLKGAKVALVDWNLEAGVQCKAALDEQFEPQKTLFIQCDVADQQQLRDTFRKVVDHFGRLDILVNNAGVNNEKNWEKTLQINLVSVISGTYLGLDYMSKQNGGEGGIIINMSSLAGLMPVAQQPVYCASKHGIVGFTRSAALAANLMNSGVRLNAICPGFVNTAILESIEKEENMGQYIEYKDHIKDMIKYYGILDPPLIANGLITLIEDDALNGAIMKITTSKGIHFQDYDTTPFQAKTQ
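20 nM HPGD preincubated 15 min at room temperature with compound in 50 mM Tris-HCl pH 8, 0.01% Tween 20. Started with 1 mM NAD+ and 30 uM prostaglandin E2; NADH fluorescence (360/450 nm) read 5 times over 30-s intervals, last minus first.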
PNC assembly inh: perinucleolar compartment assembly inhibition | PC3M PTB-GFP, PNC prevalence imaging, 16 h; stronger effect = lower value | activity change (PNC), negative = inhibition, % at 10 µM | 140,000 tested, 3.1% active | AID 2417;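 active = readout at or below -70, meaning at least 70% loss of cells showing the perinucleolar compartment, a nuclear body marking cancer cells; inconclusive = readout between -30 and a set limit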
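PC3M cells stably expressing PTB-GFP, 750–1000 cells/well, treated 16 h at 37 °C with compound (23 nl of library stock), in duplicate. After paraformaldehyde fixation and Hoechst stain, imaged at 20x; PNC prevalence scored by image analysis.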
IMPase Li cell: cell-permeable IMPase inhibitors with lithium potentiation. AID 1457. Potency, µM (highest dose often 59.4 µM), most hits filed as inhibitors. CHO-M1 cells, IP1 TR-FRET (IP-One), carbachol + lithium. 210,000 tested, 0.35% active;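 also: IP1 builds up when IMPase is blocked and the TR-FRET signal falls; nearly all actives have a fitted effect of over 50% in size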
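Steps: plate 2000 CHO-M1 cells per well and culture 16–30 h; add compound and lithium; incubate 30 min, 37C; add d2-IP1 tracer and Eu cryptate anti-IP1 antibody in lysis buffer; read after 10 min at room temperature.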
12-hLO inh: blocks human 12-lipoxygenase activity. purified 12-hLO, xylenol orange hydroperoxide absorbance. Potency, µM (doses to about 57.1 µM), most hits filed as inhibitors. 150,000 tested, 0.12% active. AID 1452; also: nearly all actives have a fitted effect of over 55% in size
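Xylenol orange chromogenic assay: hydroperoxide from 12hLO oxidises Fe(II), giving red-shifted Fe(III)-XO absorbance. Conditions: 150 nM enzyme, 40 uM arachidonic acid, 25 mM Hepes pH 7.0, 0.01% Triton X-100, 30 min, room temperature.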
Large screens that a line does not name were inactive. A selection: hits, their analogues and other compounds. The true share with any hit is near 11%. Unless noted, calls follow the shape of the dose curve; as a rule, active = well fitted curve in the direction sought with a large enough effect; inconclusive = small, poorly fitted or top-dose-only effect, or another doubt; inactive = no such curve, though single readings can be large; an effect the other way counts as inactive or inconclusive.

O=C(O)CCc1nn2cc(-c3ccccc3)nc2[nH]c1=O	IMPase cell inh inconclusive, ALDH1A1 block inconclusive, HPGD inh inconclusive, PNC assembly inh -100.0
Cc1cc(=O)n2nc(N3CCCC(C(=O)N4CCN(c5ccccc5)CC4)C3)sc2n1 (stereo unspecified)	PNC assembly inh -117
[O-][N+]1(CC[N+]2([O-])CCCCC2)CCCCC1	none (no result: IMPase cell inh, PNC assembly inh)
CC(=O)c1sc(NC(=O)COc2ccc(C(C)C)c(C)c2)nc1C	IMPase Li cell 11µM (no result: IMPase cell inh, HPGD inh, PNC assembly inh, 12-hLO inh)
CN(C)C(=O)N1CCCC(C(=O)NCCc2ccccc2)C1 (stereo unspecified)	ALDH1A1 block inconclusive, HPGD inh inconclusive
Cn1c(-c2cccc([N+](=O)[O-])c2)cnc1NCc1cccc([N+](=O)[O-])c1	ALDH1A1 block 4.74µM (no result: IMPase cell inh, HPGD inh, PNC assembly inh, 12-hLO inh)
S=C(Nc1ccc2cn[nH]c2c1)Nc1ccc2cn[nH]c2c1	ALDH1A1 block inconclusive (no result: IMPase cell inh, PNC assembly inh)
Cc1ccc(N=C2NC(=O)CS2)cc1	HPGD inh inconclusive, PNC assembly inh inconclusive
C=CCn1c(-c2ccc(Cl)cc2)c[nH]c1=S	ALDH1A1 block 1.4µM, HPGD inh 11µM
O=C(c1ccccc1)c1c[nH]cc1-c1ccccc1	ALDH1A1 block inconclusive, PNC assembly inh -100
Nc1nc(Nc2ccccc2)nc(N2CCOCC2)c1[N+](=O)[O-]	ALDH1A1 block 13µM (no result: IMPase cell inh)
N#Cc1c(N)nc(SCC(=O)C23CC4CC(CC(C4)C2)C3)c(C#N)c1-c1ccc(Cl)cc1	ALDH1A1 block inconclusive, HPGD inh inconclusive, IMPase Li cell 3.55µM
CN(Cc1ccco1)c1nc(-c2ccoc2)nc2ccccc12	ALDH1A1 block inconclusive (no result: IMPase cell inh, HPGD inh, PNC assembly inh, 12-hLO inh)
CC(C)(C)n1nnnc1C(c1cccnc1)N1CCN(C2CCCCC2)CC1 (stereo unspecified)	PNC assembly inh -83.7
C[C@@]1(C(=O)O)NCCc2cc(O)c(O)cc21	ALDH1A1 block inconclusive, HPGD inh inconclusive (no result: PNC assembly inh)
O=S(=O)(O)n1ccnc1 (tested in a mixture with another compound)	none (no result: IMPase cell inh, PNC assembly inh)
CCN1CCN(c2c(C(=O)c3ccc(OC)cc3)cnc3ccccc23)CC1	ALDH1A1 block 2.8µM (no result: IMPase cell inh, HPGD inh, PNC assembly inh, 12-hLO inh)
CC(C)C[C@@H](CC(=O)N[C@H](CC(=O)N[C@@H]1CCCC[C@H]1C(=O)N[C@H](CC(=O)N[C@@H](CCC(=O)O)CC(=O)O)Cc1ccccc1)C(C)C)NC(=O)[C@@H]1CNCC[C@H]1N	none (no result: IMPase cell inh, PNC assembly inh)
Cc1ccc(N/N=C2/CCCNC2=O)cc1	ALDH1A1 block 22µM
O=c1oc(-c2ccccc2Cl)nc2ccsc12	PNC assembly inh inconclusive
NC(=O)N/N=C1\CC[C@H](O)C[C@@H]1CC(=O)O	none (no result: IMPase cell inh, PNC assembly inh)
CCCn1c(-c2ccc(F)cc2)nc2c(N3CCN(Cc4nc(OC)cc(OC)n4)CC3)nc(C)nc21	none (no result: IMPase cell inh, PNC assembly inh)
CCc1ccc(C(=O)NCC2COc3ccccc3O2)o1 (stereo unspecified)	HPGD inh 18µM
C=C(C)C(O)/C=C/c1cccc(OC)c1 (stereo unspecified)	none (no result: IMPase cell inh, HPGD inh, PNC assembly inh, IMPase Li cell, 12-hLO inh)
O=C(c1ccccc1)[C@H](Nc1ccc2ccccc2c1)c1ccccc1	none (no result: IMPase cell inh, PNC assembly inh)
CNc1cc(-c2ccccc2CN(C)C)ncn1	ALDH1A1 block inconclusive (no result: IMPase cell inh, HPGD inh, PNC assembly inh, 12-hLO inh)
N#Cc1c(NC(=O)C2CC(c3ccccc3Cl)=NO2)sc2c1CCC2 (stereo unspecified)	ALDH1A1 block inconclusive, HPGD inh inconclusive
COc1ccccc1NC(=O)CN1CCN(c2ccccn2)CC1	ALDH1A1 block inconclusive
Cc1ccc(S(=O)(=O)N2CCN(S(=O)(=O)N3CCOCC3)CC2)cc1C	none
CCOC(=O)c1ccc(NC2=CC(=O)C(=O)c3ccccc32)cc1	HPGD inh 4.47µM
CSc1nc(N)nc(SCC(=O)c2ccccc2)c1C#N	ALDH1A1 block inconclusive
COc1ccc(NC2CCN(C3CC(=O)N(c4ccc(F)c(Cl)c4)C3=O)CC2)cc1 (stereo unspecified)	ALDH1A1 block 1.1µM, HPGD inh inconclusive
S=c1nc(SCc2ccccc2)[nH]c2ccccc12	IMPase Li cell 14µM (no result: IMPase cell inh, HPGD inh, PNC assembly inh, 12-hLO inh)
COc1ccc(/C=C2/N=C(SC)NC2=O)cc1OC	none (no result: IMPase cell inh, HPGD inh, PNC assembly inh, IMPase Li cell, 12-hLO inh)
CCCCCn1c(SCC#N)nc2cc(C(=O)NCC3CCCO3)ccc2c1=O (stereo unspecified)	HPGD inh 2.51µM, PNC assembly inh inconclusive
Cc1ccc2cc(CCNC(=O)c3ccc(Br)o3)c(=O)[nH]c2c1	ALDH1A1 block inconclusive, HPGD inh 28µM
